From PubChem BioAssay (Tox21)
Results filed as inconclusive are left out. A call without a number means that no potency is given here. Active and inactive are the calls of the source. Calls come from the whole dose curve.

test: p53 small molecule agonists, cell-based qHTS assay with human liver microsomes: qHTS cell viability counter screen (AID 1963579); conditions: p53RE-bla HCT-116 viability, ATP luminescence, 16 h, HLM; series mostly up to 66 µM; note: nearly all actives have a fitted effect of over 45% in size
In short: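 Metabolically activated exposure: compounds, human liver microsomes and NADPH (0.5 mg/mL final apiece) were added to p53RE-bla cells seeded 5 h earlier, left 16 h at 37 C, and then assessed for viability by CellTiter-Glo luminescence.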

| Structure (SMILES) | Potency |
| --- | --- |
| OC[C@H]1O[C@@H]2O[C@H]3[C@H](O)[C@@H](O)[C@@H](O[C@H]4[C@H](O)[C@@H](O)[C@@H](O[C@H]5[C@H](O)[C@@H](O)[C@@H](O[C@H]6[C@H](O)[C@@H](O)[C@@H](O[C@H]7[C@H](O)[C@@H](O)[C@@H](O[C@H]8[C@H](O)[C@@H](O)[C@@H](O[C@H]9[C@H](O)[C@@H](O)[C@@H](O[C@H]1[C@H](O)[C@H]2O)O[C@@H]9CO)O[C@@H]8CO)O[C@@H]7CO)O[C@@H]6CO)O[C@@H]5CO)O[C@@H]4CO)O[C@@H]3CO | inactive |
| CCCCCCCCCCCCOC(C)=O | inactive |
| S=C(S)NCCNC(=S)S | inactive |
| C=Cc1ccc(C(C)(C)C)cc1 | inactive |
| CCN[C@H]1C[C@H](C)S(=O)(=O)c2sc(S(N)(=O)=O)cc21 | inactive |
| O=c1c2ccccc2oc2ccccc12 | inactive |
| Nc1ncn([C@H]2C[C@H](O)[C@@H](CO)O2)c(=O)n1 | inactive |
| CC(=O)Nc1ccc(S(=O)(=O)Cl)cc1 | inactive |
| CC(C)(C)C(=O)CCc1ccc(Cl)cc1 | inactive |
| CC(=O)NNC(C)=O | inactive |
| O=[N+]([O-])c1ccc(Cl)cc1Cl | inactive |
| OCC1CC=CCC1 (centres undefined) | inactive |
| C=CCN(CC=C)CC=C | inactive |
| O=C(Cl)c1c(Cl)cccc1Cl | inactive |
| NCCCN(CCO)CCO | inactive |
| CC1=C(C(=O)O)N2C(=O)[C@@H](NC(=O)[C@H](N)C3=CCC=CC3)[C@H]2SC1 | inactive |
| C#CC(O)C(CC)CCCC (centres undefined) | inactive |
| C=C1CCC2CC1C2(C)C (centres undefined) | inactive |
| CC(C)CCOCc1ccccc1 | inactive |
